Consider 25 compounds from PubChem BioAssay (NCATS).

Records with an inconclusive call do not appear. A number with no mark means an inactive call. Calls of active or inactive are those of the source. The call rests on the fitted dose curve; in most records, active means well fitted curve in the direction sought with a large enough effect; inconclusive means small, poorly fitted or top-dose-only effect, or another doubt; inactive means no such curve, though single readings can be large; an effect the other way counts as inactive or inconclusive. Square brackets hold non-standard residues; d marks the D form. Peptide text beside a SMILES is read from it. * marks the point of attachment. AFC = O=c1cc(C(F)(F)F)c2ccc(N*)cc2o1

Test [1] addresses Cellular tumor antigen p53 (Homo sapiens) (UniProt P04637). The test can be described thus: Primary qHTS for small molecule compounds that upregulate eGFP-tagged delta133p53alpha (in N-terminal) cells. (AID 2060322). Further: nearly all actives have a fitted effect of over 75% in size. Further: potency means the concentration at half of the fitted maximal effect.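 On activation: cells pre-induced with doxycycline then dosed without doxycycline; series mostly up to about 56 µM; 0% = DMSO vehicle and 100% = reference activator.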 Particulars: NCI-H358 eGFP-delta133p53alpha fluorescence, 24 h; activation: active compounds read high. In outline:
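NCI-H358 cells pre-induced 24 h with 10 ng/ml doxycycline for eGFP-delta133p53alpha, plated dox-free and exposed 24 h at 37C to titrated compounds. Fixed, Hoechst-stained; gated GFP peak intensity by laser scanning cytometry, normalized to DMSO (0%) and 57.5 uM 5-azacytidine (100%).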
(In qHTS, concentration-response curves come from the screen itself.)

The target in test [2] is Aldehyde dehydrogenase, mitochondrial (Homo sapiens) (UniProt P05091). The test is described as follows: qHTS for Inhibitors of the Aldehyde Dehydrogenase Family (ALDH2) Primary screen (AID 2061308).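 Further: plate controls were vehicle for no effect and reference inhibitor for full effect; nearly all actives have a fitted effect of over 55% in size.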
For test [3], the target named is Retinaldehyde dehydrogenase 3 (Homo sapiens) (UniProt P47895). The test can be described thus: qHTS for Inhibitors of the Aldehyde Dehydrogenase Family (ALDH1A3) Primary screen (AID 2061315).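 Further: plate controls were DMSO vehicle for no effect and reference inhibitor for full effect.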

Chain of Cellular tumor antigen p53 (Homo sapiens) (P04637 whole entry, looked up): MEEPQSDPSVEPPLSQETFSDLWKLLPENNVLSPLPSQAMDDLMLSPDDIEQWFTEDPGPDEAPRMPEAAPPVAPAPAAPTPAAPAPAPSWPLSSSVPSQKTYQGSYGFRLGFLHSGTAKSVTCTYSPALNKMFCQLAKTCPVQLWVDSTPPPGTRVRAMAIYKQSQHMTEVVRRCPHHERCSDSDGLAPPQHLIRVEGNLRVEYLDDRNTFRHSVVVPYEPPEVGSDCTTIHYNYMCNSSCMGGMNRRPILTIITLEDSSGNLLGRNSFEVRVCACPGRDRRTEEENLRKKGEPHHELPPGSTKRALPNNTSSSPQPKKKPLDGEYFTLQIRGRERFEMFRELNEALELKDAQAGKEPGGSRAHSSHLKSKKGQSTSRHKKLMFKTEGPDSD

Turning to `CC(C)CC1NC(=O)C(C)NC(=O)C(CC(C)C)OC(=O)CCCNC1=O` (stereo not given), the activation in test [1] is -2.68%. Further, the Potency entry in test [2] and in test [3] was “inactive” each time.

As to `Cc1c(CN2CCN(C(=O)C(C)O)CC2)sc2c(N3CCOCC3)nc(-c3cnc(N)nc3)nc12` (stereo not given), in test [1], the Potency was 12 µM (active). Further, the Potency entry in test [2] and in test [3] was “inactive” in each case.

In the case of `CC1=CC(=O)C2C(C)(C)CCC[C@]2(C)[C@H]1CO` (stereo not given in full), in test [1], the activation is -3.82%. The Potency result in test [2] and in test [3] was “inactive” in each case.

On to `COc1c(CCC(=O)O)cccc1O[C@@H]1O[C@H](CO)[C@@H](O)[C@H](O)[C@H]1O`, for which the activation in test [1] was -4.58%. The Potency result in test [2] and in test [3] was “inactive” in each case.

In the case of `O=C(O)CCc1cccc(O)c1O[C@@H]1O[C@H](CO)[C@@H](O)[C@H](O)[C@H]1O`, in test [1], the activation was 0%. In addition, the Potency entry in test [2] and in test [3] was “inactive” throughout.

Regarding `CC1CC(O)C2(OC1=O)OC1C(O)C3C4CCC5CC(OC6OC(CO)C(O)C(O)C6OC6OC(C)C(O)C(O)C6O)CCC5(C)C4CCC3(C)C1C2C` (stereo not given), in test [1], the activation was -0.893%. The Potency result in test [2] and in test [3] was “inactive” each time.

With `CC(=O)N[C@H](Cc1ccc(O)cc1)C(=O)N[C@H](CCCN=C(N)N)C(=O)N[C@H](Cc1ccccc1)C(N)=O` (Ac-[dY]-[dR]-[dF]-NH2), the activation in test [1] is -15.7%. Besides, the Potency result in test [2] and in test [3] was “inactive” in each case.

Turning to `Cc1cn2cc(C(=O)N(C)CCO)cc(NC3CCOc4cccc(C)c43)c2n1` (stereo not given), the activation in test [1] is -10.3%. The Potency result in test [2] and in test [3] was “inactive” in each case.

As to `COc1ccc(C(=O)O[C@H]2CC(C)=CC[C@@]3(C)[C@@H](OC(C)=O)C[C@@](O)(C(C)C)[C@H]23)cc1`, the activation in test [1] was 1.79%. The Potency entry in test [2] and in test [3] was “inactive” throughout.

Regarding `Cn1cc(S(C)=O)c(=O)c2ccc(F)cc21` (stereo not given), the activation in test [1] was -7.53%. In addition, the Potency entry in test [2] and in test [3] was “inactive” each time.

Regarding `CCOC(=O)N1CCC(N2CCC[C@@H](NC(=O)c3ccccc3C)C2)CC1`, in test [1], the activation was -2.86%. For the same compound, the Potency entry in test [2] and in test [3] was “inactive” each time.

`C=C(C)[C@@H](C)[C@H]1O[C@]23C[C@]4(CO2)C(CCC2[C@@]5(C)CC[C@H](O[C@@H]6OC[C@H](O)[C@H](O[C@@H]7O[C@H](CO)[C@@H](O)[C@H](O)[C@H]7O)[C@H]6O[C@@H]6O[C@@H](CO)[C@H](O)[C@H]6O)C(C)(C)C5CC[C@]24C)C3[C@@](C)(O)[C@@H]1OC(C)=O` (stereo not given in full): the activation in test [1] is -7.63%. In addition, the Potency result in test [2] and in test [3] was “inactive” throughout.

`CC1(C)CC[C@]2(C(=O)O)CC[C@]3(C)C(=CCC4[C@@]5(C)C(=O)C[C@H](O)[C@@](C)(CO)C5CC[C@]43C)[C@@H]2C1` (stereo not given in full): in test [1], the activation was -11.5%. Also, the Potency result in test [2] and in test [3] was “inactive” each time.

Take `C[C@@H]1O[C@@H](OC[C@H]2O[C@@H](OC(CCCCc3ccc(O)cc3)CCc3ccc(O)cc3)[C@H](O)[C@@H](O)[C@@H]2O)[C@H](O)[C@H](O)[C@H]1O` (stereo not given in full): the activation in test [1] was 6.11%. Further, the Potency entry in test [2] and in test [3] was “inactive” each time.

As to `C=C(C(=O)O)C1CC(O)C2(C)CCCC(C)(O)C2C1` (stereo not given), the activation in test [1] was 1.53%. For the same compound, the Potency result in test [2] and in test [3] was “inactive” in each case.

In the case of `CC(=O)N[C@@H](CC(C)C)C(=O)N[C@@H](CCC(=O)O)C(=O)N[C@@H](CCC(=O)O)C(=O)N[C@@H](CC(=O)O)C(=O)Nc1ccc2c(C(F)(F)F)cc(=O)oc2c1` (Ac-LEED-{AFC}), the activation in test [1] was 2.33%. Moreover, the Potency entry in test [2] and in test [3] was “inactive” throughout.

On to `CC1CCC2(OC1)OC1CC3C4CC=C5CC(O)CC(O[C@@H]6OC[C@@H](O)[C@H](O)[C@H]6O)C5(C)C4CCC3(C)C1(O)C2C` (stereo not given in full), for which the activation in test [1] was 16.8%. The Potency entry in test [2] and in test [3] was “inactive” throughout.

With `CC(C)C[C@@H]1NC(=O)[C@@H]2C[C@@]34C[C@@H]5[C@@]6(C)CCCC(C)(C)C6CC[C@@]5(C)N(c5ccccc53)[C@H]4N2C1=O` (stereo not given in full), in test [1], the activation was 3.82%. Besides, the Potency result in test [2] and in test [3] was “inactive” throughout.

As to `CC(C)[C@H]1CC[C@@]2(O)COC(=O)[C@H]2[C@@H]1/C=C(\CO)C(=O)O`, the activation in test [1] is -2.29%. Also, the Potency entry in test [2] and in test [3] was “inactive” in each case.

Regarding `CC1=C(C)C(=O)OC(C(C)C2C(O)CC3C4C5OC5C5(O)CC(OC6OC(CO)C(OC7OC(C)C(O)C(O)C7O)C(O)C6O)CC(O)C5(C)C4CCC32C)C1` (stereo not given), in test [1], the activation is -6.87%. Further, the Potency entry in test [2] and in test [3] was “inactive” throughout.

Regarding `CC(=O)c1ccc(O[C@@H]2OC[C@@H](O)[C@H](O)[C@H]2O[C@]2(CO)O[C@H](CO)[C@@H](O)[C@@H]2O)c(O)c1`, the activation in test [1] is -9.92%. Further, the Potency result in test [2] and in test [3] was “inactive” each time.

`CCCCC(=O)N(Cc1ccc(-c2ccccc2-c2nn[nH]n2)cc1)C(C(=O)O)C(C)C` (stereo not given): the activation in test [1] was 0%. Further, the Potency result in test [2] and in test [3] was “inactive” throughout.

For the compound `Cc1ccc(C)c(NS(=O)(=O)c2cc(C(=O)Nc3ccccc3-c3ccccc3)ccc2C)c1`, in test [1], the activation is 1.67%. Besides, the Potency entry in test [2] and in test [3] was “inactive” in each case.

Consider `C=C1CCC2C(C)(C)CC(=O)CC2(C)C1CCC(C)CCOC(C)=O` (stereo not given), for which the activation in test [1] was -5.34%. Moreover, the Potency entry in test [2] and in test [3] was “inactive” throughout.

Take `COC(=O)C1=COC(O[C@@H]2O[C@H](CO)[C@@H](O)[C@H](O)[C@H]2O)[C@@H]2[C@@](C)(O)[C@@H](OC(=O)/C=C/c3ccccc3)C[C@]12O` (stereo not given in full): in test [1], the activation is 15.2%. Besides, the Potency entry in test [2] and in test [3] was “inactive” throughout.
